Records with an inconclusive call do not appear. A call without a number means that no potency is given here. The source made the active and inactive calls. Calls follow the shape of the dose curve; as a rule, active = well fitted inhibition curve with a large enough effect; inconclusive = small, poorly fitted or top-dose-only effect; inactive = no such curve, though single readings can be large or run the other way.
Target: Cytochrome P450 2C9 (Homo sapiens) (UniProt P11712)
Test: qHTS Assay for Inhibitors and Substrates of Cytochrome P450 2C9 (AID 883)
Conditions: recombinant CYP2C9, luciferin-H luminescence, 60 min; series mostly up to 57.1 µM
Outline: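 Turnover of Luciferin-H (100uM, KM) by 10nM human CYP2C9 was measured over 60 min at 37C with NADPH regeneration; inhibitors and some substrates reduce luminescence. Data normalized to sulphaphenazole 57uM.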
Also: nearly all actives have a fitted effect of over 60% in size.
Potency is read from the fitted curve at half-maximal effect.

Cytochrome P450 2C9 (Homo sapiens), sequence (P11712 whole entry, looked up): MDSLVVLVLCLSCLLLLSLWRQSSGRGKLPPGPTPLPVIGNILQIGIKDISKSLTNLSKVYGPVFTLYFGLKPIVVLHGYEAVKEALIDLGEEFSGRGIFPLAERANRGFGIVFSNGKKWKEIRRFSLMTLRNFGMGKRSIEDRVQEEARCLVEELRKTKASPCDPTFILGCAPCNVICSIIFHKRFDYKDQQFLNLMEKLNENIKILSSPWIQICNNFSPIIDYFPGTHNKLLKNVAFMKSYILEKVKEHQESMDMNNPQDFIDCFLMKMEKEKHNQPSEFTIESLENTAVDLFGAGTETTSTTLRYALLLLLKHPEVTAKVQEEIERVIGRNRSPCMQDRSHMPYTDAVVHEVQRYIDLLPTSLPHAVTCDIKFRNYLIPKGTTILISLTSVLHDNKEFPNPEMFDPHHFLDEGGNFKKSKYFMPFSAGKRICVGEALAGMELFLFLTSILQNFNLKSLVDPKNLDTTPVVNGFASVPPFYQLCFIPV

**Q.** How did the Potency turn out when CC(C)C[C@@H](CC(=O)N[C@@H](CCC(=O)O)CC(=O)O)NC(=O)[C@@H]1CCCC[C@H]1NC(=O)C[C@@H](NC(=O)C[C@H](Cc1ccccc1)NC(=O)[C@@H]1CCCC[C@H]1N)C(C)C was run?
**A.** inactive

**Q.** CC(C)C[C@@H](CC(=O)N[C@@H](CCC(=O)O)CC(=O)O)NC(=O)[C@@H]1CNCC[C@H]1NC(=O)C[C@@H](NC(=O)C[C@H](Cc1ccccc1)NC(=O)[C@@H]1CNCC[C@H]1N)C(C)C was tested. Which Potency did it give?
**A.** inactive

**Q.** Which Potency does the source give for CC(C)C[C@@H](CC(=O)N[C@@H](CCC(=O)O)CC(=O)O)NC(=O)[C@@H]1CNCC[C@H]1NC(=O)C[C@H](CCCN)NC(=O)C[C@H](Cc1c[nH]c2ccccc12)NC(=O)[C@@H]1CNCC[C@H]1N here?
**A.** inactive

**Q.** For NCCC[C@@H](CC(=O)N[C@@H]1CCCC[C@H]1C(=O)N[C@H](CC(=O)N[C@@H](CCC(=O)O)CC(=O)O)Cc1c[nH]c2ccccc12)NC(=O)C[C@H](Cc1c[nH]c2ccccc12)NC(=O)[C@@H]1CCCC[C@H]1N, which Potency is on record?
**A.** inactive

**Q.** How did the Potency turn out when CC(C)[C@@H](CC(=O)N[C@@H]1CCCC[C@H]1C(=O)N[C@H](CC(=O)N[C@@H](CCC(=O)O)CC(=O)O)Cc1c[nH]c2ccccc12)NC(=O)C[C@H](Cc1ccccc1)NC(=O)[C@@H]1CCCC[C@H]1N was run?
**A.** inactive

**Q.** With CC(C)C[C@@H](CC(=O)N[C@H](CC(=O)N[C@@H]1CCCC[C@H]1C(=O)N[C@H](CC(=O)N[C@@H](CCC(=O)O)CC(=O)O)Cc1c[nH]c2ccccc12)C(C)C)NC(=O)[C@@H]1CNCC[C@H]1N as the compound, how does the Potency read?
**A.** inactive

**Q.** For CC(C)C[C@@H](CC(=O)N[C@@H](CCCN)CC(=O)N[C@@H]1CCCC[C@H]1C(=O)N[C@H](CC(=O)N[C@@H](CCC(=O)O)CC(=O)O)Cc1ccccc1)NC(=O)[C@@H]1CNCC[C@H]1N, which Potency is on record?
**A.** inactive

**Q.** With CC(C)C[C@@H](CC(=O)N[C@@H](CCCN)CC(=O)N[C@@H]1CCCC[C@H]1C(=O)N[C@H](CC(=O)N[C@@H](CCC(=O)O)CC(=O)O)CC(C)C)NC(=O)[C@@H]1CCCC[C@H]1N as the compound, how does the Potency read?
**A.** inactive

**Q.** With CC(C)C[C@@H](CC(=O)N[C@H](CC(=O)N[C@@H]1CCNC[C@H]1C(=O)N[C@H](CC(=O)N[C@@H](CCC(=O)O)CC(=O)O)Cc1c[nH]c2ccccc12)C(C)C)NC(=O)[C@@H]1CNCC[C@H]1N as the compound, how does the Potency read?
**A.** inactive

**Q.** With O=C1C=CC2=C3c4cc(O)c(O)cc4C[C@@]3(O)COC2=C1O as the compound, how does the Potency read?
**A.** 3.98 µM (active)

**Q.** With CC(C)C[C@@H](CC(=O)N[C@@H](CCCN)CC(=O)N[C@@H]1CCNC[C@H]1C(=O)N[C@H](CC(=O)N[C@@H](CCC(=O)O)CC(=O)O)Cc1c[nH]c2ccccc12)NC(=O)[C@@H]1CNCC[C@H]1N as the compound, how does the Potency read?
**A.** inactive

**Q.** Which Potency does the source give for NCCC[C@@H](CC(=O)N[C@@H]1CCNC[C@H]1C(=O)N[C@H](CC(=O)N[C@@H](CCC(=O)O)CC(=O)O)Cc1c[nH]c2ccccc12)NC(=O)C[C@H](Cc1ccccc1)NC(=O)[C@@H]1CNCC[C@H]1N here?
**A.** inactive

**Q.** How did the Potency turn out when CC(C)C[C@@H](CC(=O)N[C@@H](CCC(=O)O)CC(=O)O)NC(=O)[C@@H]1CCCC[C@H]1NC(=O)C[C@H](CCCN)NC(=O)C[C@H](Cc1c[nH]c2ccccc12)NC(=O)[C@@H]1CNCC[C@H]1N was run?
**A.** inactive

**Q.** For COc1cc(/C=C\C(=O)N2CCCCC2=O)cc(OC)c1OC, which Potency is on record?
**A.** inactive

**Q.** For CC(C)C[C@@H](CC(=O)N[C@@H](CCC(=O)O)CC(=O)O)NC(=O)[C@@H]1CCCC[C@H]1NC(=O)C[C@H](CCCN)NC(=O)C[C@H](CO)NC(=O)[C@@H]1CCCC[C@H]1N, which Potency is on record?
**A.** inactive

**Q.** For CC(C)[C@@H](CC(=O)N[C@@H]1CCNC[C@H]1C(=O)N[C@H](CC(=O)N[C@@H](CCC(=O)O)CC(=O)O)Cc1c[nH]c2ccccc12)NC(=O)C[C@H](Cc1c[nH]c2ccccc12)NC(=O)[C@@H]1CNCC[C@H]1N, which Potency is on record?
**A.** inactive

**Q.** Which Potency does the source give for CC(C)C[C@@H](CC(=O)N[C@@H](CCC(=O)O)CC(=O)O)NC(=O)[C@@H]1CNCC[C@H]1NC(=O)C[C@@H](NC(=O)C[C@H](Cc1c[nH]c2ccccc12)NC(=O)[C@@H]1CNCC[C@H]1N)C(C)C here?
**A.** inactive

**Q.** For CC(C)C[C@@H](CC(=O)N[C@H](CC(=O)N[C@@H]1CCCC[C@H]1C(=O)N[C@H](CC(=O)N[C@@H](CCC(=O)O)CC(=O)O)CC(C)C)C(C)C)NC(=O)[C@@H]1CNCC[C@H]1N, which Potency is on record?
**A.** inactive

**Q.** How did the Potency turn out when CC(C)[C@@H](CC(=O)N[C@@H]1CCNC[C@H]1C(=O)N[C@H](CC(=O)N[C@@H](CCC(=O)O)CC(=O)O)Cc1ccccc1)NC(=O)C[C@H](CO)NC(=O)[C@@H]1CCCC[C@H]1N was run?
**A.** inactive

**Q.** For NCCC[C@@H](CC(=O)N[C@@H]1CCNC[C@H]1C(=O)N[C@H](CC(=O)N[C@@H](CCC(=O)O)CC(=O)O)Cc1c[nH]c2ccccc12)NC(=O)C[C@H](CO)NC(=O)[C@@H]1CCCC[C@H]1N, which Potency is on record?
**A.** inactive

Target: Cytochrome P450 2D6 (Homo sapiens) (UniProt P10635)
Sequence (P10635 whole entry, looked up): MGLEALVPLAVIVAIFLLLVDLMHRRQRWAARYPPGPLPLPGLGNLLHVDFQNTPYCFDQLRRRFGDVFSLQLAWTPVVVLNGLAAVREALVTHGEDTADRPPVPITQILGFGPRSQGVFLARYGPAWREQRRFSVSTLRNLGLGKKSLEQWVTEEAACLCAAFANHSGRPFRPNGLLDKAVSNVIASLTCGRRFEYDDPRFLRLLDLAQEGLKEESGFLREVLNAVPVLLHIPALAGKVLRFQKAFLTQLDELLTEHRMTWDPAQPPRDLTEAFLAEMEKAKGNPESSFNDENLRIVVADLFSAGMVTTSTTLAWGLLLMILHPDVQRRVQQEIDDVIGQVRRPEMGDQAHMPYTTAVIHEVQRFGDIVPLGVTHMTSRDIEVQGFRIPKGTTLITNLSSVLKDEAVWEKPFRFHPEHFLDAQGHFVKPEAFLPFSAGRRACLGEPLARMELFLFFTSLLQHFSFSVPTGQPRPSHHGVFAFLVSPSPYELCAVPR
Test: qHTS Assay for Inhibitors and Substrates of Cytochrome P450 2D6 (AID 891)
Conditions: recombinant CYP2D6, luciferin-ME EGE luminescence; series mostly up to 57.1 µM
Outline: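 Human CYP2D6 (5 nM) with 30 uM Luciferin-ME EGE (at Km) in 100 mM KPO4, compound preincubated 10 min, then NADPH regeneration system for 60 min at room temperature. Luciferin read by luminescence; normalized to 1.43 uM quinidine.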

**Q.** CC(C)C[C@@H](CC(=O)N[C@@H](CCC(=O)O)CC(=O)O)NC(=O)[C@@H]1CCCC[C@H]1NC(=O)C[C@@H](NC(=O)C[C@H](Cc1ccccc1)NC(=O)[C@@H]1CCCC[C@H]1N)C(C)C was tested. Which Potency did it give?
**A.** inactive

**Q.** Which Potency does the source give for CC(C)C[C@@H](CC(=O)N[C@@H](CCCN)CC(=O)N[C@@H]1CCCC[C@H]1C(=O)N[C@H](CC(=O)N[C@@H](CCC(=O)O)CC(=O)O)Cc1c[nH]c2ccccc12)NC(=O)[C@@H]1CNCC[C@H]1N here?
**A.** inactive

**Q.** CC(C)C[C@@H](CC(=O)N[C@@H](CCC(=O)O)CC(=O)O)NC(=O)[C@@H]1CNCC[C@H]1NC(=O)C[C@@H](NC(=O)C[C@H](Cc1ccccc1)NC(=O)[C@@H]1CNCC[C@H]1N)C(C)C was tested. Which Potency did it give?
**A.** inactive

**Q.** With CC(C)C[C@@H](CC(=O)N[C@@H](CCC(=O)O)CC(=O)O)NC(=O)[C@@H]1CNCC[C@H]1NC(=O)C[C@H](CCCN)NC(=O)C[C@H](Cc1c[nH]c2ccccc12)NC(=O)[C@@H]1CNCC[C@H]1N as the compound, how does the Potency read?
**A.** inactive

**Q.** For CC(C)[C@@H](CC(=O)N[C@@H]1CCCC[C@H]1C(=O)N[C@H](CC(=O)N[C@@H](CCC(=O)O)CC(=O)O)Cc1c[nH]c2ccccc12)NC(=O)C[C@H](CO)NC(=O)[C@@H]1CNCC[C@H]1N, which Potency is on record?
**A.** inactive

**Q.** For NCCC[C@@H](CC(=O)N[C@@H]1CCCC[C@H]1C(=O)N[C@H](CC(=O)N[C@@H](CCC(=O)O)CC(=O)O)Cc1c[nH]c2ccccc12)NC(=O)C[C@H](CO)NC(=O)[C@@H]1CCCC[C@H]1N, which Potency is on record?
**A.** inactive

**Q.** Which Potency does the source give for NCCC[C@@H](CC(=O)N[C@@H]1CCCC[C@H]1C(=O)N[C@H](CC(=O)N[C@@H](CCC(=O)O)CC(=O)O)Cc1c[nH]c2ccccc12)NC(=O)C[C@H](Cc1c[nH]c2ccccc12)NC(=O)[C@@H]1CCCC[C@H]1N here?
**A.** inactive

**Q.** Which Potency does the source give for CC(C)[C@@H](CC(=O)N[C@@H]1CCCC[C@H]1C(=O)N[C@H](CC(=O)N[C@@H](CCC(=O)O)CC(=O)O)Cc1c[nH]c2ccccc12)NC(=O)C[C@H](Cc1ccccc1)NC(=O)[C@@H]1CCCC[C@H]1N here?
**A.** inactive

**Q.** Which Potency does the source give for CC(C)C[C@@H](CC(=O)N[C@H](CC(=O)N[C@@H]1CCCC[C@H]1C(=O)N[C@H](CC(=O)N[C@@H](CCC(=O)O)CC(=O)O)Cc1c[nH]c2ccccc12)C(C)C)NC(=O)[C@@H]1CNCC[C@H]1N here?
**A.** inactive

**Q.** How did the Potency turn out when CC(C)[C@@H](CC(=O)N[C@@H]1CCCC[C@H]1C(=O)N[C@H](CC(=O)N[C@@H](CCC(=O)O)CC(=O)O)Cc1c[nH]c2ccccc12)NC(=O)C[C@H](Cc1c[nH]c2ccccc12)NC(=O)[C@@H]1CNCC[C@H]1N was run?
**A.** inactive

**Q.** CC(C)C[C@@H](CC(=O)N[C@@H](CCCN)CC(=O)N[C@@H]1CCCC[C@H]1C(=O)N[C@H](CC(=O)N[C@@H](CCC(=O)O)CC(=O)O)Cc1ccccc1)NC(=O)[C@@H]1CNCC[C@H]1N was tested. Which Potency did it give?
**A.** inactive

**Q.** Which Potency does the source give for CC(C)[C@@H](CC(=O)N[C@@H]1CCNC[C@H]1C(=O)N[C@H](CC(=O)N[C@@H](CCC(=O)O)CC(=O)O)Cc1c[nH]c2ccccc12)NC(=O)C[C@H](CO)NC(=O)[C@@H]1CNCC[C@H]1N here?
**A.** inactive

**Q.** With CC(C)C[C@@H](CC(=O)N[C@@H](CCCN)CC(=O)N[C@@H]1CCCC[C@H]1C(=O)N[C@H](CC(=O)N[C@@H](CCC(=O)O)CC(=O)O)CC(C)C)NC(=O)[C@@H]1CCCC[C@H]1N as the compound, how does the Potency read?
**A.** inactive

**Q.** For CC(C)C[C@@H](CC(=O)N[C@H](CC(=O)N[C@@H]1CCNC[C@H]1C(=O)N[C@H](CC(=O)N[C@@H](CCC(=O)O)CC(=O)O)Cc1c[nH]c2ccccc12)C(C)C)NC(=O)[C@@H]1CNCC[C@H]1N, which Potency is on record?
**A.** inactive

**Q.** For O=C1C=CC2=C3c4cc(O)c(O)cc4C[C@@]3(O)COC2=C1O, which Potency is on record?
**A.** 25.1 µM (active)

**Q.** Which Potency does the source give for NCCC[C@@H](CC(=O)N[C@@H]1CCCC[C@H]1C(=O)N[C@H](CC(=O)N[C@@H](CCC(=O)O)CC(=O)O)Cc1c[nH]c2ccccc12)NC(=O)C[C@H](Cc1ccccc1)NC(=O)[C@@H]1CNCC[C@H]1N here?
**A.** inactive

**Q.** For CC(C)C[C@@H](CC(=O)N[C@@H](CCCN)CC(=O)N[C@@H]1CCNC[C@H]1C(=O)N[C@H](CC(=O)N[C@@H](CCC(=O)O)CC(=O)O)Cc1c[nH]c2ccccc12)NC(=O)[C@@H]1CNCC[C@H]1N, which Potency is on record?
**A.** inactive

**Q.** Which Potency does the source give for NCCC[C@@H](CC(=O)N[C@@H]1CCNC[C@H]1C(=O)N[C@H](CC(=O)N[C@@H](CCC(=O)O)CC(=O)O)Cc1c[nH]c2ccccc12)NC(=O)C[C@H](Cc1ccccc1)NC(=O)[C@@H]1CNCC[C@H]1N here?
**A.** inactive

**Q.** For CC(C)C[C@@H](CC(=O)N[C@@H](CCC(=O)O)CC(=O)O)NC(=O)[C@@H]1CCCC[C@H]1NC(=O)C[C@H](CCCN)NC(=O)C[C@H](Cc1c[nH]c2ccccc12)NC(=O)[C@@H]1CNCC[C@H]1N, which Potency is on record?
**A.** inactive

**Q.** Which Potency does the source give for COc1cc(/C=C\C(=O)N2CCCCC2=O)cc(OC)c1OC here?
**A.** inactive
